Data published in PubChem BioAssay AID602282 (Johns Hopkins Ion Channel Center, 2012).
The whole screen tested about 1,100 compounds, of which about 1,000 (91%) were called active. So high a share suggests a set chosen from earlier hits. Only a sample is shown. Unmarked numbers belong to inactive results.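 Rule for the calls: active = inhibition above 3 SD of the buffer control wells (cut at about 41% in these data); inactive = the rest.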

Test: inhibition of M3R-evoked calcium signal on retest – cell-based, HEK293 M3R/RGS4 inducible, calcium flux, duplicate, RGS4 activator project, confirmation (AID 602282);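 note: signal is the integrated peak-minus-minimum Fluo4 fluorescence over baseline ratio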
Settings: carbachol calcium flux Fluo4, at 10 µM, active compounds read high

Which inhibition does the source give for `COc1ccc(/C=C(\C#N)c2c[nH]c3ccccc23)cc1` here?
The inhibition was 85% (active).

With `CCCCCC(O)(CCN1CCCCC1)c1ccccc1` (stereo not given) as the molecule, how does the inhibition read?
The inhibition was 93% (active).

With `COc1cccc(CNC(=O)CCC2CCCN(Cc3ccc(OC(F)F)cc3)C2)c1` (stereo not given) as the molecule, how does the inhibition read?
The inhibition was 74% (active).

For `CN(C)S(=O)(=O)N1CCC(Oc2cccc(C(=O)NCCCC3CCCC3)c2)CC1`, which inhibition is on record?
The inhibition was 78.5% (active).

With `OCCC1CN(Cc2ccc3nsnc3c2)CCN1C1CCCC1` (stereo not given) as the molecule, how does the inhibition read?
The inhibition was 82.5% (active).

For `O=C(CN1CCCCCC1)Nc1ccc(S(=O)(=O)N2CCCCC2)cc1`, which inhibition is on record?
Its inhibition is 65% (active).

For `Cc1ccc(OS(=O)(=O)c2ccc(-c3csc(C)n3)s2)c(C)c1`, which inhibition is on record?
The inhibition was 82% (active).

With `Cc1ccc(C)c(N2CCN(C(=O)CCCCCn3c(=S)[nH]c4ccc(N5CCOCC5)cc4c3=O)CC2)c1` as the molecule, how does the inhibition read?
Its inhibition is 92% (active).

With `COc1ccc(C(=O)Nc2nc(-c3ccc(S(=O)(=O)N4CCOCC4)cc3)cs2)cc1` as the molecule, how does the inhibition read?
The inhibition was 85.5% (active).

Which inhibition does the source give for `COC(=O)c1ccc(CN2CCC(CO)(Cc3ccc(OC)cc3)CC2)cc1` here?
The inhibition was 92% (active).

Which inhibition does the source give for `S=c1[nH]nc(-c2ccc(Cl)cc2)n1CC1CCCO1` (stereo not given) here?
Its inhibition is 59% (active).

With `COc1cccc(/C=N/Nc2cc(C)nc(-c3ccccc3O)n2)c1O` as the molecule, how does the inhibition read?
Its inhibition is 93.5% (active).

With `CCc1ccccc1NC(=O)[C@@H]1CCC(=O)N1C1OC(=O)c2c1ccc(OC)c2OC` (stereo not given in full) as the molecule, how does the inhibition read?
The inhibition was 0% [the number is a placeholder, only the call stands].

With `COc1cc(/C=C(\C#N)c2nc3ccccc3[nH]2)ccc1O` as the molecule, how does the inhibition read?
Its inhibition is 80.5% (active).

Which inhibition does the source give for `COc1cccc(-c2cc3nc4c(c(N5CCC6(CC5)OCCO6)n3n2)CCCC4)c1` here?
Its inhibition is 56.5% (active).

For `Cc1oc2c(F)c(F)c(F)c(F)c2c1S(=O)(=O)Nc1cccc(C(F)(F)F)c1`, which inhibition is on record?
The inhibition was 92% (active).

With `CCCN(CCc1ccccc1)C1CCc2c(O)cccc2C1` (stereo not given) as the molecule, how does the inhibition read?
The inhibition was 78% (active).

With `CCOc1ccc(C(CC(=O)O)NC(=O)COc2ccccc2)cc1` (stereo not given) as the molecule, how does the inhibition read?
The inhibition was 0% [the number is a placeholder, only the call stands].

For `Cc1ccc(N2C(=O)CC(Nc3cccc4ccccc34)C2=O)cc1` (stereo not given), which inhibition is on record?
Its inhibition is 0% [the number is a placeholder, only the call stands].

With `Cc1nn(C)cc1N1C(=O)c2cccc3c(N)ccc(c23)C1=O` as the molecule, how does the inhibition read?
The inhibition was 97.5% (active).

Which inhibition does the source give for `CCC1CCCCN1CCCNC(=O)c1cc2c(Cl)nc3ccccc3c2s1` (stereo not given) here?
The inhibition was 93.5% (active).

Which inhibition does the source give for `CCC1C=C(c2ccccc2)C=CN=C1N(CC)CC` (stereo not given) here?
Its inhibition is 84% (active).

With `Cc1ccc(SCC(=O)c2cc(C)c(OC(=S)N(C)C)c(C)c2)cc1` as the molecule, how does the inhibition read?
The inhibition was 88.5% (active).

Which inhibition does the source give for `C#CC(CCN1CCCCC1)(OC)c1ccccc1` (stereo not given) here?
The inhibition was 93% (active).

For `COc1ccc(CN(C)C(=O)c2cc(-c3ccc(C)cc3C)nc3ccccc23)c(OC)c1OC`, which inhibition is on record?
The inhibition was 90% (active).

With `Cc1ccccc1C(OCCN(C)C)C1CCCCC1` (stereo not given) as the molecule, how does the inhibition read?
The inhibition was 91% (active).

For `Cc1ccc(OCCCCN2CCCCC2)c(Br)c1`, which inhibition is on record?
The inhibition was 0% [the number is a placeholder, only the call stands].

With `COc1ccc(C(=O)NC2CCCc3c2cnn3-c2cccc(C)c2C)c(OC)n1` (stereo not given) as the molecule, how does the inhibition read?
Its inhibition is 91% (active).

For `CN(C)c1ccc(/C=C2\NC(=S)N(Cc3ccccc3)C2=O)cc1`, which inhibition is on record?
The inhibition was 79.5% (active).

For `Cc1cccc(-c2nc(Nc3ccc(O)cc3)c3ccccc3n2)c1`, which inhibition is on record?
The inhibition was 80% (active).

Which inhibition does the source give for `Cc1cccc(-c2nc3ccc(C(=O)NCCN4CCN(C)CC4)cc3nc2-c2cccc(C)c2)c1` here?
The inhibition was 93.5% (active).

Which inhibition does the source give for `Cc1cc2oc3ccc(NCCC4CCCN4C)cc3c(=O)c2cc1C` (stereo not given) here?
Its inhibition is 91% (active).

For `Cc1ccnc(SCCn2c(N(C)Cc3ccccc3)nc3c2c(=O)n(C)c(=O)n3C)n1`, which inhibition is on record?
Its inhibition is 62% (active).

Which inhibition does the source give for `CN(C)CCOc1ccc(Cl)cc1C(C)(C)C` here?
Its inhibition is 81.5% (active).

With `Oc1ccccc1N1CCN(c2ncnc3sc(-c4ccccc4)cc23)CC1` as the molecule, how does the inhibition read?
Its inhibition is 87.5% (active).

With `N=c1c2c3c(sc2nc2n1CCCCC2)CCCC3` as the molecule, how does the inhibition read?
The inhibition was 87% (active).

Which inhibition does the source give for `CCOC(=O)c1c(NC(=O)NC(C)(C)C)sc2c1CCN(C)C2` here?
Its inhibition is 0% [the number is a placeholder, only the call stands].

For `CCOC(=O)C1=C(NC(=S)NC(=O)c2ccccc2)c2ccccc2CC1(C)C`, which inhibition is on record?
The inhibition was 92% (active).

For `CCc1c(C)sc(NC(=O)c2ccc(Br)o2)c1C(=O)OC`, which inhibition is on record?
The inhibition was 69.5% (active).

For `O=C(c1cccs1)C1C(c2ccc(Br)cc2)NC(=S)NC1(O)C(F)(F)F` (stereo not given), which inhibition is on record?
Its inhibition is 93.5% (active).

For `COc1ccc(CN2CCCC(C(=O)c3ccc(Cl)cc3)C2)cc1Cn1cncn1` (stereo not given), which inhibition is on record?
The inhibition was 93% (active).

With `COc1ccc(-c2cc(C(=O)N(C)Cc3ccccc3)c3ccccc3n2)cc1` as the molecule, how does the inhibition read?
Its inhibition is 88.5% (active).

With `OC(CN=c1sc2ccccc2n1CC(O)COc1ccccc1)COc1ccccc1` (stereo not given) as the molecule, how does the inhibition read?
Its inhibition is 91.5% (active).

With `COc1ccccc1C(CNC(=O)c1cccc(NS(=O)(=O)c2ccc(Br)cc2)c1)N(C)C` (stereo not given) as the molecule, how does the inhibition read?
The inhibition was 85% (active).

Which inhibition does the source give for `CN1CCN(C(=O)N2c3ccccc3CCc3ccccc32)CC1` here?
The inhibition was 90.5% (active).

For `O=S(=O)(c1ccc(Br)cc1)n1ccc2ccccc21`, which inhibition is on record?
Its inhibition is 80.5% (active).

Which inhibition does the source give for `Cc1nc(N2CCN(c3ccccn3)CC2)c2c(C)c(C(=O)Nc3ccc(F)cc3)sc2n1` here?
The inhibition was 91% (active).

With `O=C(Cn1c(N2CCN(C/C=C/c3ccccc3)CC2)nc2ccccc21)c1ccccc1` as the molecule, how does the inhibition read?
Its inhibition is 91.5% (active).

Which inhibition does the source give for `Cc1ccc(C)c(N2CCN(C(=O)CCCn3c(=O)c4cccn4c4cccnc43)CC2)c1` here?
Its inhibition is 85.5% (active).

For `CC(C)C(c1nnnn1CCc1ccccc1)N1CCN(C(=O)c2ccco2)CC1` (stereo not given), which inhibition is on record?
Its inhibition is 87.5% (active).
